# Assay results taken from PubChem BioAssay AID720706 (Broad Institute, 2013).
# Among all 350,000 compounds or so, about 5,500 (1.6%) were called active.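 The calls were made as follows: active = significant combined selectivity score with lowered wild-type GFP, culture density cut under 30%, mutant RFP and density less affected; inactive = any of these conditions unmet.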 The entries come from a sample that favours actives as a whole.
# Assay: reduced GFP signal of wild-type E. coli, primary screen, bacterial rRNA inhibitor project, GFP/RFP fluorescence, OD600, single point (AID 720706)
# Conditions: E. coli WT GFP vs humanized-ribosome RFP mutants, 24 h; GFP signal change (wild-type ribosome): stronger effect = lower value, DMSO median 0, no signal -100; OD600 change: measured here: OD600 growth, DMSO median 0, no signal -100; RFP signal change: measured here: RFP humanized mutant strains, DMSO median 0, no signal -100, concentration not given here
Compound,GFP signal change (wild-type ribosome),OD600 change [%],RFP signal change [%]
COCC(=O)N(C)C[C@H]1[C@@H](c2ccccc2)[C@H](CO)N1C(=O)Cc1ccncc1,4.17% (inactive),8.74,0.341
COCC(=O)N1CC(=O)N2[C@H](C1)[C@H](c1ccc(C#CC3CCCCC3)cc1)[C@@H]2CO,2.23% (inactive),2.33,1.49
CCOc1ccccc1NC(=S)C(=C([O-])c1ccc2c(c1)OCCO2)[n+]1ccc(CC)cc1,-17.2% (active),-16.2,11.5
C[C@@H](C(=O)N(C)C[C@H]1OCc2ccccc2-c2c(n(C)c3ccccc23)C(=O)N([C@@H](C)CO)C[C@@H]1C)c1ccccc1,-2.7% (inactive),-4.37,3.17
COc1ccccc1CC(=O)NCCc1c[nH]c2ccccc12,-17.2% (active),-2.84,2.84
Cc1cc(=O)[nH]c(N/N=C/c2c(C)nn(-c3ccccc3Cl)c2Cl)n1,-2.91% (inactive),6.48,-1.95
CCN(CC)S(=O)(=O)c1cc(C(=O)Nc2cc(S(=O)(=O)N3CCOCC3)ccc2N2CCCC2)ccc1F,-10.4% (inactive),-14.8,1.19
CCN1CCN(c2nc(Nc3cccc(F)c3)nc(N)c2[N+](=O)[O-])CC1,1.28% (inactive),-14.8,-3.28
CNC[C@H]1OCCCC[C@H](C)Oc2ccc(NS(=O)(=O)c3ccc(Cl)cc3)cc2C(=O)N([C@@H](C)CO)C[C@@H]1C,3.9% (inactive),3.87,0.215
COc1cccc(C(=O)N2C[C@@H]3[C@H](c4ccccc42)[C@H](CO)N3Cc2ccccc2F)c1,-8.84% (inactive),-21.6,1.94
CCCNC(=O)N1CC2(C1)CN(Cc1cccc(F)c1)[C@@H](CO)c1[nH]c3cc(OC)ccc3c12,0.104% (inactive),3.77,0.338
CSc1ccccc1OCc1cc(C(=O)N(C)CCc2c(C)n[nH]c2C)no1,-27.9% (inactive),-25.7,-4.44
C[C@H]1CCCCO[C@@H](CN(C)S(=O)(=O)c2ccc(Cl)cc2)[C@@H](C)CN([C@@H](C)CO)C(=O)c2cc(NS(=O)(=O)c3cn(C)cn3)ccc2O1,-1.49% (inactive),-13.7,2.11
C/C=C/c1ccc2c(c1)O[C@H](CN(C)C(=O)Cc1ccncc1)[C@@H](C)CN([C@@H](C)CO)S2(=O)=O,-0.815% (inactive),-5.29,0.444
CCOc1ccc(NC(=O)CC2C(=O)N(c3ccccc3)C(=O)N2CCOC)cc1 (configuration not stated),-0.19% (inactive),4.93,-3.42
O=C(O)c1ccc(-n2nc(-c3ccccc3)c3ccccc3c2=O)cc1,2.07% (inactive),-9.56,-1.61
Cc1c(/C=N\NC(=O)c2cc3ccccc3o2)c2ccccc2n1C,-23.4% (active),-4.47,6.38
O=C(C1CCCC1)N1CC(=O)N2[C@@H](CO)[C@H](c3ccc(C#CC4CCCC4)cc3)[C@@H]2C1,-40.8% (inactive),-65.7,1.78
COc1cccc(S(=O)(=O)N2CC3(CCN(C)CC3)c3c(n(C)c4cc(OC)ccc34)[C@H]2CO)c1,-0.483% (inactive),-1.36,0.12
O=C1N[C@H](Cc2ccccc2)COCc2cn(nn2)CC[C@@H]1Cc1ccc(-c2ccccc2)cc1,-0.275% (inactive),6.34,-4.54
COc1cccc(C(=O)NNC(=O)/C=C/c2ccccc2)c1,6.18% (inactive),10.2,3
NNc1nc2c(Cl)cccc2s1,-27.1% (active),-15.6,-0.505

Compound,GFP signal change (wild-type ribosome),OD600 change [%],RFP signal change [%]
COc1ccc(S(=O)(=O)NC(C)C(=O)NCc2ccncc2)cc1Cl (configuration not stated),2.54% (inactive),0.925,-2.25
CCn1c(SCC(=O)Nc2nccs2)nnc1-c1ccco1,10.8% (inactive),0.14,0.233
C=C(C)CSc1nc(N)c2c3c(sc2n1)CCC3,-39.8% (active),-31.8,-10.7
COc1cccc(-c2noc(C3CCCN(C(=O)c4ccc(F)cc4)C3)n2)c1 (configuration not stated),-16% (inactive),-14.3,1.71
O=C(Nc1ccc(C(F)(F)F)cc1)N[C@@H]1CC[C@H](CCNC(=O)c2ccccc2F)O[C@@H]1CO,-6.45% (inactive),-10.8,3.96
CN(Cc1ccccc1)C(=O)C1CCCN(c2ncnc3c2nc2n3CCCCC2)C1 (configuration not stated),-30.8% (active),-19.4,-2.82
C[C@H](CO)N1C[C@H](C)[C@H](CN(C)C)Oc2ccc(NC(=O)c3ccncc3)cc2CC1=O,2.76% (inactive),14.2,0.42
CN(C)CCOCCOc1ccc(Cl)c2ccccc12,-18.5% (active),-8.69,3.22
CC(C)NC(=O)Nc1ccc2c(c1)C(=O)N([C@@H](C)CO)C[C@@H](C)[C@H](CN(C)Cc1ccc(Cl)c(Cl)c1)O2,-11.4% (inactive),-58.1,26
Nc1nc(SCC(=O)NCCN2CCOCC2)nc2sc3c(c12)CCC3,4% (inactive),8.61,-0.37
C/C=C/c1cnc2c(c1)C(=O)N([C@H](C)CO)C[C@H](C)[C@H](CN(C)C(=O)c1cccc(F)c1)O2,2.26% (inactive),2.83,-3.73
Cn1cccc1C(=O)NNC(=O)COc1ccc(Br)cc1,-1.7% (inactive),4.13,0.868
COc1ccc(/C=C/C(=O)Nc2cccnc2)cc1OC,-20.8% (active),-6.64,-4.77
O=S(=O)(NCCc1ccc(F)cc1)c1cccc2cccnc12,-26.1% (inactive),-23,-1.09
COc1ccc(-c2cc(C(=O)N3CCN(Cc4ccc5c(c4)OCO5)CC3)on2)cc1OC,-30.2% (active),-22.1,4.69
CN(C)C(=O)c1ccc(-c2ccccc2[C@H]2[C@@H](CO)N(C(=O)C3CCCCC3)[C@H]2C#N)cc1,-3.32% (inactive),0.601,-4.88
C[C@@H]1CN([C@@H](C)CO)C(=O)c2cc(-c3ccc(F)cc3)cnc2O[C@H]1CN(C)C(=O)c1ccncc1,5.96% (inactive),18.3,-6.6
COc1ccc(S(=O)(=O)N(C)C[C@@H]2Oc3ccc(NC(=O)CCC(F)(F)F)cc3C(=O)N([C@@H](C)CO)C[C@@H]2C)cc1,2.48% (inactive),3.34,-0.798
O=C(c1cccc(S(=O)(=O)N2CCCCCC2)c1)N1CCN(Cc2ccccc2)CC1,-2.42% (inactive),-10.1,4.63
COc1ccc2c3c([nH]c2c1)[C@@H](CO)N(C(=O)CN1CCOCC1)CC31CCN(C)CC1,1.95% (inactive),7.83,0.695
Cc1onc(-c2ccccc2Cl)c1C(=O)OCC(=O)c1ccccc1,-21.5% (active),3.35,-2.14
O=C(CNC(=O)Cc1ccccc1)N=Nc1c(O)[nH]c2ccc(Br)cc12,-1.63% (inactive),10,0.336
